Reference: PubChem BioAssay (NCI)
Compounds without any hit were thinned out: in the full panel of roughly 83,000, 20% have a hit.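 The endpoint reported here, percent growth, reads 100 for growth as untreated, 0 for no net growth and -100 for all cells dead.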 Unmarked numbers belong to inactive results. Activity calls are given as the source filed them. Rule for the calls: active = growth percent below 10; inactive = the rest.

Legend:
Assay in all cases: NCI-60 one-dose screen, 48 h (100 = growth as untreated, 0 = no growth, -100 = all killed)
HCT-15 colon = conditions: 10 µM unless noted
HT29 colon = conditions: 10 µM unless noted
SNB-75 CNS = conditions: 10 µM unless noted
SNB-19 CNS = conditions: 10 µM unless noted
U251 CNS = conditions: 10 µM unless noted
PC-3 prostate = conditions: 10 µM unless noted
SK-MEL-5 melanoma = conditions: 10 µM unless noted
UACC-62 melanoma = conditions: 10 µM unless noted
LOX IMVI melanoma = conditions: 10 µM unless noted
SK-MEL-28 melanoma = conditions: 10 µM unless noted
SK-MEL-2 melanoma = conditions: 10 µM
EKVX NSCLC = conditions: 10 µM unless noted
SN12C renal = conditions: 10 µM unless noted
UO-31 renal = conditions: 10 µM unless noted
TK-10 renal = conditions: 10 µM unless noted
ACHN renal = conditions: 10 µM unless noted
A498 renal = conditions: 10 µM unless noted
CCRF-CEM leukemia = conditions: 10 µM unless noted
MOLT-4 leukemia = conditions: 10 µM unless noted
CAKI-1 renal = conditions: 10 µM unless noted

SMILES	growth (HCT-15 colon)	growth (HT29 colon)	growth (SNB-75 CNS)	growth (SNB-19 CNS) [%]	growth (U251 CNS)	growth (PC-3 prostate) [%]	growth (SK-MEL-5 melanoma)	growth (UACC-62 melanoma)	growth (LOX IMVI melanoma)	growth (SK-MEL-28 melanoma)	growth (SK-MEL-2 melanoma)	growth (EKVX NSCLC) [%]	growth (SN12C renal) [%]	growth (UO-31 renal)	growth (TK-10 renal)	growth (ACHN renal)	growth (A498 renal)	growth (CCRF-CEM leukemia)	growth (MOLT-4 leukemia)	growth (CAKI-1 renal) [%]
Cc1sc2c(c1C)c(=O)nc1c(-c3nc(-c4ccccc4)cs3)n[nH]n12	82.4%	107%	101%	102	94%	82.1	102%	91.8%	95.9%	106%	99.9%	80.1	100	76.2%	145%	97.1%	105%	85.8%	85.7%	
CCN1CCN(c2cc(C)nc(N(CCCNc3ccnc4cc(Cl)ccc34)Cc3cccs3)n2)CC1	3.14% (active)	1.82% (active)	-5.92% (active)	12.5	0.735% (active)	32.8	-97.4% (active)	-19.8% (active)	-73.5% (active)	-65.9% (active)	-37.8% (active)	42.3	39	-76.1% (active)	-41% (active)	7.79% (active)	-13.7% (active)	1.95% (active)	5.24% (active)	
CN(N)c1nc2sc3c(c2c(=O)[nH]1)CCCC3	99.6%	90.4%	91.9%	105	92.1%	94.9	106%	110%	102%	114%	103%	86.6	104	72.9%	111%	107%		98.9%	97.5%	
N#Cc1c(-c2ccc(C(F)(F)F)cc2)cc(NCC2CCS(=O)(=O)CC2)n2c1nc1ccccc12	86.2%	75.7%	52.5%	83.5	83.2%	63.4	77.7%	80.8%	77.5%	95.8%	89.7%	77.5	82.3	56.2%	93.1%		55.3%	86.2%	74.3%	80.9
CCc1cc2c(c3ccc(C(=O)CBr)cc13)CCCC2	101%	91.7%	91.5%	108	95.1%	96	106%	91.8%	93.3%	108%	96.9%	74.3	99.7	81.4%	91.9%	105%	102%	114%	85.8%	
O=c1[nH]c(N2CCOCC2)nc2scc(-c3ccccc3)c12	99%	86.8%	84.3%	106	69.5%	94.6	98.7%	99.2%	100%	110%	81.8%	53.3	107	83.1%	86.6%	99.3%		101%	90.5%	
COC(=O)[C@@H](C)CNS(=O)(=O)N(c1cc(C(F)(F)F)cc(C(F)(F)F)c1)C1CCN(Cc2ccc(F)cc2)CC1	27.9%	19.5%	65.4%	67.7	52.3%	45.4	29.9%	69.1%	48.2%	82.9%	81.7%	74.6	36.8	44%	89%	86.4%		56.6%	58.2%	
Cc1ccc2oc(=O)cc(-c3cc(-c4cc5ccccc5oc4=O)nc(N)c3C#N)c2c1	91.1%	68.3%	34%	75.8	54.3%	69	60.8%	81.5%	78.2%	76.7%	87.2%	79	68.2	48.5%	71.9%	41.6%	80.1%	93.7%	93.9%	
